Among the data in PubChem BioAssay (EPA / NIEHS) are outcome and AC50 values, retold here.

Values joined by “and” are separate entries in the source; they are usually repeats but may differ in a detail not shown here. Identical values can stand only once. Some compounds were tested as several samples or in several runs, with calls that do not always agree. Active and inactive are the calls of the source. Rule for the calls: active = hit-call score of the fitted dose curve at least 0.9, where 1 is the maximum; inactive = score below 0.9.

Read-out in the experiment: CD40, CD40 (gene 958)
The experiment is described as follows: BSK_LPS_CD40: BioMAP Diversity Plus: LPS Assay for CD40 Biomarker Activity (AID 2283076). Conditions: primary human HUVEC with PBMC; actives raise or lower the signal. The method, then:
BSK_LPS is a cell-based, multiplexed-readout assay that uses umbilical vein endothelium and peripheral blood mononuclear cells, a human vascular primary cell co-culture, with measurements taken at 24 hours after chemical dosing in a 96-well plate.BSK_LPS_CD40 is an assay component measured in the BSK_LPS assay. It measures CD40 antibody related to regulation of gene expression using ELISA technology.Data from the assay component BSK_LPS_CD40 was analyzed into 1 assay endpoint. This assay endpoint, BSK_LPS_CD40, was analyzed with bidirectional fitting relative to DMSO as the negative control and baseline of activity. Using a type of binding reporter, gain or loss-of-signal activity can be used to understand changes in the signaling as they relate to the gene CD40. Furthermore, this assay endpoint can be referred to as a primary readout, because this assay has produced multiple assay endpoints where this one serves a signaling function. To generalize the intended target to other relatable targets, this assay endpoint is annotated to the cytokine intended target family, where the subfamily is inflammatory factor.
The levels of cell surface (or secreted, indicated by the prefix "s") biomarker endpoints were measured by ELISA. Overt cytotoxicity to cells in confluent adherent cultures (all systems other than the BT system) was assessed by measuring total protein levels using sulforhodamine B (SRB) staining in parallel cultures at the time of biomarker measurements, indicated as SRB endpoints. For proliferation assays for adherent cell types, individual cell types are cultured at sub-confluence and relative cell numbers quantified by SRB staining at time points optimized for each system (48 h: 3C and CASM3C systems; 72 h: BT and HDF3CGF systems; 96 h: SAg system). SRB was performed by staining cells with 0.1% SRB after fixation with 10% TCA and reading wells at 560 nm.Viability and proliferation of PBMC (T cells) was quantified by Alamar Blue reduction for the SAg and BT systems. For PBMC viability (referred to as PBMC Cytotoxicity within the assay endpoint names), cells were plated (75,000/well in a 96-well plate) and then chemical samples added for 1 h before addition of activators, SEB and TSST-1 (20 ng/mL final concentration each). Cells were incubated for 90 h. Then, Alamar Blue (20 uL/well) (Invitrogen, Cat DAL1100) was added for 6 h, and the plates were read with a fluorescence microplate reader at 546/580 nm (excitation/emission). For PBMC proliferation, cells were plated and activated as above but incubated for only 16 h prior to addition of Alamar Blue. Plates were read after 6 h.
On to `CCOC(=O)C=Cc1ccccc1`, for which the result was inactive.
As for `NC(=O)c1c(Cl)cccc1Cl`, the result was inactive.
Same read-out and setting: the same measure for `CCCCOCCOCCO`: “inactive”.
On to `O=C(O)C(F)(F)OC(F)(F)C(F)(F)OC(F)(F)C(F)(F)C(F)(F)C(F)(F)F`, for which the AC50 (commonly the midpoint of the concentration-response curve, whichever way the signal moves) was 48.6 µM (active) and the outcome was inactive.
Take `CCCCN(CCO)CCO`: the result was inactive.
`c1ccc(Sc2ccccc2)cc1`: the result was inactive.
The same measure, in the same setting: as for `CCOC(=O)CCCCCCCCC(=O)OCC`, the entry is “inactive”; as for `CCCCCCCC1CCCC1=O` (stereo not given), “inactive”.
The same measure, in the same setting: as for `CC(=O)c1ccc(C)cc1`, the entry is “inactive”.
Take `C=CC(=O)OCC(CO)(COC(=O)C=C)COC(=O)C=C`: the half-maximal activity concentration (AC50) is 0.454 µM (active).
In the case of `OCC(F)(OC(F)(F)C(F)(OC(F)(F)C(F)(F)C(F)(F)F)C(F)(F)F)C(F)(F)F` (stereo not given), the concentration at half-maximal activity (AC50) was 1.1 µM (active) and the outcome was inactive.
As for `CCn1cc(C(=O)O)c(=O)c2ccc(C)nc21`, the outcome was inactive.
Still for that read-out and setting: the same measure for `CC(C)CCCC(C)(C)O`: “inactive”; for `C[C@]12CC[C@@H]3c4ccc(O)cc4CC[C@H]3[C@@H]1CC[C@@H]2O`: “inactive”.
As for `OCCN1CCOCC1`, the result was inactive.
As to `c1ccc(OCCOc2ccccc2)cc1`, the outcome was inactive.
As to `CC(C)(CO)CO`, the result was inactive.
Take `O=S1(=O)CC(Cl)(Cl)C(Cl)(Cl)C1`: the AC50 was 0.457 µM (active).
On the same count and under the same terms, the same measure for `C=C1CC/C=C(\C)CC[C@@H]2[C@@H]1CC2(C)C`: 30.5 µM (active).
For `C=C(F)C(=O)OC(C(F)(F)F)C(F)(F)F`, the outcome was inactive.
Still for that read-out and setting: as for `C#C[C@]1(O)CC[C@H]2[C@@H]3CCc4cc(O)ccc4[C@H]3CC[C@@]21C`, the entry is “inactive”; as for `COc1ccccc1NC(=O)CC(C)=O`, “inactive”; as for `O=S(=O)(O)C(F)(F)C(F)(F)OC(F)(F)C(F)(F)F`, “inactive”.
On the same count and under the same terms, as for `CC(=O)CCC=C(C)CCC=C(C)C`, the entry is “inactive”; as for `O=C(O)C(F)(F)C(F)(F)C(F)(F)C(F)(F)C(F)(F)C(F)(F)C(F)(F)C(F)F`, “inactive”.
On the same count and under the same terms, the same measure for `CC(C)Cc1ccc(C(C)C(=O)O)cc1` (stereo not given): “inactive”.
On to `CC1=CC(C)C(C=O)C(C)C1` (stereo not given) (tested in a mixture with another compound), for which the result was inactive.
Turning to `CCCCCCCCCC(=O)OCC`, the outcome was inactive.
For the molecule `CCCCCCCCCCCCS`, the AC50 was 20 µM (active).
In the case of `C=C(C)C(=O)OCCC(F)(F)C(F)(F)C(F)(F)C(F)(F)C(F)(F)C(F)(F)C(F)(F)C(F)(F)F`, the result was inactive.
Consider `Nc1ccc(N)c([N+](=O)[O-])c1`, for which the outcome was inactive.
For the molecule `CC(=O)OC(C)(C)C1CC=C(C)CC1` (stereo not given), the result was inactive.
On the same count and under the same terms, as for `CC=CC(=O)C1=C(C)C=CCC1(C)C`, the entry is “inactive”.
Turning to `CC/C(=C(\c1ccccc1)c1ccc(OCCN(C)C)cc1)c1ccccc1`, the AC50 was 7.05 µM (active) and 5.81 µM (active).
Same read-out and setting: the same measure for `c1ccc2c(c1)-c1ccc3ccc4cccc5cc-2c1c3c45`: 2.76 µM (active).
For the molecule `C=C(C)C(N)=O`, the result was inactive.
For the molecule `O=C(c1ccc(OCCN2CCCCC2)cc1)c1c(-c2ccc(O)cc2)sc2cc(O)ccc12`, the AC50 was 16.6 µM (active).
For `O=C1OC2(c3ccc(O)cc3Oc3cc(O)ccc32)c2ccccc21`, the outcome was inactive.
